Hit rate of the full screen: of about 290,000 compounds, about 3,300 (1.1%) were called active. Cut-off read from the data, not from the text of the source: active = binding response below about 67% or above about 130%; inconclusive = no clear call, values can overlap the other calls; inactive = in between. This excerpt belongs to a sample that is enriched for actives.
What follows are compounds tested against Mitogen-activated protein kinase kinase kinase 2 (Homo sapiens) (UniProt Q9Y2U5) (assay: wildtype MEKK2 PB1-MEK5 interaction, increase or decrease – biochemical, multiplex bead flow cytometry, Alexa488-MEK5, primary screen (AID 1531)). Settings: Alexa488-MEK5 binding to MEKK2 WT, at 10 µM, actives lie on both sides.

Row | SMILES | binding response (% of control)
1 | CC(=O)N1c2ccc(S(=O)(=O)N3CCCC(C(=O)Nc4cccc(F)c4)C3)cc2CC1C (centres undefined) | 106% (inactive)
2 | CN(C)c1ccc(/C=C2\NC(=S)N(Cc3ccccc3)C2=O)cc1 | 72% [inhibitor] (active)
3 | CCCC1=Nc2cc(C(=O)NCCN3CCCC3)ccc2Sc2ccccc21 | 142% (active)
4 | O=C(Nc1nc2ccc([N+](=O)[O-])cc2s1)c1ccc(S(=O)(=O)N2CCCc3ccccc32)cc1 | 91% (inactive)
5 | CCc1ccc(NC(=O)Nc2ccncc2)cc1 | 107% (inactive)
6 | COc1cc(-c2nc(-c3ccncc3)no2)cc(OC)c1OC | -3% [inhibitor] (active)
7 | COc1ccc(NC(=O)CN2C(=O)COc3ccc(S(=O)(=O)N4CCOCC4)cc32)cc1 | 97% (inactive)
8 | O=C1/C(=C\c2cccnc2)CN(Cc2ccccc2)C/C1=C\c1cccnc1 | 119% (inactive)
9 | CCN1C(=O)N[C@@H](CCc2ccccc2)C(C(=O)OC)=C1C | 94% (inactive)
10 | C=CCOc1ccccc1NC(=O)CN1C(=O)CNC1=O | 106% (inactive)
11 | COc1cccc(NC(=O)NCc2ccc(F)cc2)c1 | 98% (inactive)
12 | CCOC(=O)c1ccc(NC(=O)c2c(NCc3ccccc3)[nH]c(=O)[nH]c2=O)cc1 | 102% (inactive)
13 | Cc1c(CCOC(=O)CC23CC4CC(CC(C)(C4)C2)C3)sc[n+]1Cc1ccc([N+](=O)[O-])cc1 | 172% (active)
14 | CN(C)CCCN(C(=O)c1ccc(S(=O)(=O)N2CCCCCC2)cc1)c1nc2ccc(Br)cc2s1 | 237% (active)
15 | COc1ccc(NC(=O)C/C(C)=N/NC(=O)c2cnccn2)cc1Cl | 96% (inactive)
16 | O=C(NCc1ccccc1Cl)C1CCN(c2ncnc3c2nc2n3CCCCC2)CC1 | 102% (inactive)
17 | COc1cccc2sc(N(CCCN(C)C)C(=O)CCS(=O)(=O)c3ccccc3)nc12 | 105% (inactive)
18 | CCCCNC(=O)CCn1c(=S)[nH]c2cc3c(cc2c1=O)OCO3 | 99% (inactive)
19 | CN(C(=O)CC1C(=O)NCCN1Cc1ccc(F)cc1Cl)C1CCCCC1 (centres undefined) | 101% (inactive)
20 | COc1ccc2c(c1)CCNC2Cc1ccc(OC)c(O)c1 (centres undefined) | 96% (inactive)
21 | CCOc1ccc(N=C2SC(C(=O)O)CC(=O)N2C)cc1 (centres undefined) | 92% (inactive)
22 | Fc1ccccc1/C=N/Nc1cc(N2CCCCC2)ncn1 | 108% (inactive)

Row | SMILES | binding response (% of control)
23 | CCOc1ccccc1C1CC(c2cccc(NS(C)(=O)=O)c2)=NN1C(=O)c1ccccc1 (centres undefined) | 100% (inactive)
24 | Cc1ccc(S(=O)(=O)NC2CCCCCC2)cc1C(N)=O | 99% (inactive)
25 | CC(=O)Oc1ccc(-c2nc3c(C)cccc3c(=O)o2)cc1 | 106% (inactive)
26 | CCOc1ccc(CC(=O)NC2CCN(Cc3ccccc3)CC2)cc1 | 108% (inactive)
27 | COc1ccc2[nH]c3nc(SCC(=O)NC4CC4)nnc3c2c1 | 104% (inactive)
28 | COc1cccc(CNCCc2c[nH]c3ccccc23)c1OCc1ccccc1F | 159% (active)
29 | O=C(CN1C(=O)c2cccnc2Oc2ccc(Cl)cc21)Nc1ccc(F)cc1 | 50% [inhibitor] (active)
30 | COCC1CCN(C(=O)CCc2nnc(C3(c4ccc(Cl)cc4)CCC3)o2)C1 (centres undefined) | 103% (inactive)
31 | CS(=O)(=O)N(CC(=O)N1CCCCCC1)c1cccc(Cl)c1Cl | 108% (inactive)
32 | Cc1nc2sccn2c(=O)c1S(=O)(=O)NCCc1ccccc1 | 99% (inactive)
33 | COc1ccc(OCCCCN2CCC(C)CC2)cc1 | 106% (inactive)
34 | NC(N)=N/N=C/c1ccc(Cl)c([N+](=O)[O-])c1 | 109% (inactive)
35 | COc1ccc(-c2noc(C(C)NS(=O)(=O)c3ccc(NC(C)=O)cc3)n2)cc1 (centres undefined) | 95% (inactive)
36 | COc1ccc(-c2csc3ncnc(N4CCN(S(=O)(=O)c5ccccc5C#N)CC4)c23)cc1 | 107% (inactive)
37 | CCN1CCN(CCNC(=O)c2ccc(/C=C3/Sc4ccccc4N(Cc4cccc(C)c4)C3=O)cc2)CC1 | 220% (active)
38 | COc1cc(OC)c2ccc(=O)oc2c1C(CCN1CCN(c2ccccc2)CC1)c1ccc2c(c1)OCO2 (centres undefined) | 110% (inactive)
39 | O=C1c2ccccc2S(=O)(=O)c2cc(N3CCN(c4ccccn4)CC3)ccc21 | 97% (inactive)
40 | COc1ccc(NC(=O)NCCN2CCN(c3ccc(C)cc3)CC2)c(Cl)c1 | 113% (inactive)
41 | CC(NC(=O)C1CCCN(S(=O)(=O)c2ccc(-n3cnnn3)cc2)C1)c1ccc(F)cc1 (centres undefined) | 108% (inactive)
42 | OCC1(CCOc2ccccc2)CCN(Cc2cn[nH]c2-c2ccccc2)CC1 | 94% (inactive)
43 | COc1ccc(-c2[nH]ncc2CN(C)Cc2cccnc2)c(F)c1 | 102% (inactive)
44 | Cc1ccc(OCC(=O)OC(C)CN(C)Cc2ccccc2)cc1 (centres undefined) | 94% (inactive)

Row | SMILES | binding response (% of control)
45 | COc1cccc(OCC(=O)Nc2ccccc2C(N)=O)c1 | 115% (inactive)
46 | CCCn1c(=N)n(CC(=O)c2ccc(Cl)c(Cl)c2)c2ccccc21 | 139% (active)
47 | O=C(NCCO)C(=O)NCC(c1ccc2c(c1)OCO2)N1CCN(c2ccc(F)cc2)CC1 (centres undefined) | 99% (inactive)
48 | Cc1ccc(NC(=O)COc2ccc(-n3ccnc3)cc2)cc1Cl | 153% (active)
49 | COc1ccc(CCn2c(NN=C3CCCC3)nc3c2c(=O)[nH]c(=O)n3C)cc1 | 39% [inhibitor] (active)
50 | COc1ccc(CNC(=O)C2CCN(S(C)(=O)=O)CC2)cc1 | 42% [inhibitor] (active)
51 | CCOC(=O)/C(C#N)=C/c1ccc(OCC(=O)Nc2ccccc2)c(OC)c1 | 37% [inhibitor] (active)
52 | Cc1cc(-c2csc(N)n2)c(C)n1Cc1ccccc1 | 89% (inactive)
53 | CCN1CCN(c2ccc(S(=O)(=O)N3CCCCC3)cc2NC(=O)Cc2c(Cl)cccc2Cl)CC1 | 150% (active)
54 | CCN(CC)CCN1C(=O)C2C(C(=O)Nc3ccc(Br)cc3)C3C=CC2(O3)C1C(=O)NC1CCCCC1 (centres undefined) | 106% (inactive)
55 | O=C(Nc1ccc(C(=O)N2CCOCC2)cc1)Nc1cccc(C(F)(F)F)c1 | 102% (inactive)
56 | Cc1ccc(-c2nc(-c3ccncc3)no2)c(C)c1 | 104% (inactive)
57 | COc1ccc(C=C(C#N)C#N)c(CSc2ccccn2)c1 | 103% (inactive)
58 | CN(CC(=O)O)S(=O)(=O)c1ccc2oc3ccccc3c2c1 | 110% (inactive)
59 | Cc1cc(C)cc(OCC(=O)NCc2cc(C)nc3ccccc23)c1 | 103% (inactive)
60 | Cc1ccc(NC(=S)NCCc2ccc(Cl)cc2)c(C)c1 | 111% (inactive)
61 | Cc1ccc2c(c1)N(CC(=O)N1CCC(O)CC1)C(=O)CO2 | 94% (inactive)
62 | c1ccc2cc(OCCN3CCCC3)ccc2c1 | 102% (inactive)
63 | COc1ccc(-c2noc(CNC(=O)C(C)Oc3ccccc3)n2)cc1 (centres undefined) | 98% (inactive)
64 | COc1ccc(C2NC(=O)C(=O)/C2=C(\O)c2ccc(Cl)cc2)cc1OC (centres undefined) | 109% (inactive)

— PubChem BioAssay AID1531 (NMMLSC, 2009)
